Bioassay records (PubChem BioAssay)
Compounds with a hit are over-represented: about 7.6% of the library has one in this group of screens.
M1 antag: antagonists of rat M1 muscarinic receptor; Muscarinic acetylcholine receptor M1 (Rattus norvegicus), P08482; CHO-M1 cells, Fluo-4 calcium, ACh EC80 antagonist mode; hits give low values; B-score at 10 µM; AID 628, 2007; hit rate 3.4% among 64,000;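 active means calcium fluorescence response, raw or row-and-column corrected B-score, differing from the plate sample mean either way at a set confidence level, mostly lower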
Cav32 inh: Cav3.2 calcium influx blockers – cell-based, Fluo-4 calcium fluorescence, FDSS, MLSMR library, primary screen. Cav3.2-expressing cells; hits give low values. hit rate 4% among 100,000. B-score at 10 µM. AID 449739, 2010. Voltage-dependent T-type calcium channel subunit alpha-1H (Homo sapiens), O95180;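 active means single-dose well whose peak fluorescence ratio is a statistical outlier from its plate by either plate-standardised score or position-corrected B-score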
PLAP act: PLAP enzyme activators, biochemical, luminescence, HTS; activation fold at 20 µM; Alkaline phosphatase, placental type (Homo sapiens), P05187; purified PLAP enzyme, luminescent substrate read-out; hits give high values; AID 696, 2007; hit rate 1.2% among 96,000; in the data active means activation fold above about 2
Target sequence (P05187 whole entry, looked up): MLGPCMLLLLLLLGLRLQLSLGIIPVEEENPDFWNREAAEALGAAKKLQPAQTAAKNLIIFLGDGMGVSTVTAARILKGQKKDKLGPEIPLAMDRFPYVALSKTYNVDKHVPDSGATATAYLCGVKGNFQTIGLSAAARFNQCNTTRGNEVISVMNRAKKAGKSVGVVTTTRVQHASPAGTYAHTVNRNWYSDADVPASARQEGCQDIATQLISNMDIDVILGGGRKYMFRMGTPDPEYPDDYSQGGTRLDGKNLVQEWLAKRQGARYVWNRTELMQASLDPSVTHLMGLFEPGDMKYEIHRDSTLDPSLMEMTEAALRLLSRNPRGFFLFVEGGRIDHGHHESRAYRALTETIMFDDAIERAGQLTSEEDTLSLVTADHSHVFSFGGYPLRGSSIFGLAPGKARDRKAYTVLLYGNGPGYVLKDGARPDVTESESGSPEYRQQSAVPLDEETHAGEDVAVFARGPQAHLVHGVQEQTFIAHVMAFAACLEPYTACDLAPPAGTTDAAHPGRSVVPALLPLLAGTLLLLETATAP
M1 ag: M1 muscarinic receptor agonists, primary screen, CHO-M1 cells, Fluo-4 calcium, agonist mode | Muscarinic acetylcholine receptor M1 | Fluo-4 calcium fluorescence; hits give high values | B-score at 10 µM | hit rate 3% among 64,000;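 active means fluorescence rise, raw or as B-score row- and column-corrected plate score, outside the 99.7% band of its plate's samples, either direction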
Hits are given with their value; - = inactive; . = no result shown.

SMILES	M1 antag	Cav32 inh	PLAP act	M1 ag
CC(C)c1[nH]nc2c1C1(CCN(Cc3ccccc3)CC1)C(C#N)=C(N)O2	.	-	-	.
N#Cc1ccc(CSc2nnc(-c3cccc(S(=O)(=O)N4CCCCC4)c3)o2)cc1	-	-7.5	-	-
CCc1nnc(NC(=O)CSc2ncnc3c2cnn3-c2ccc(OC)cc2)s1	.	-	-	.
O=C(Nc1ccc2c(c1)OCO2)N1CCN(C(=O)C2CCCO2)CC1 (centres undefined)	.	-	.	.
Cc1ccc(-c2ccc(/C=N/NC(=O)CN3CCCC3)o2)cc1Cl	.	-	-	.
C#CC(C)(CC)NC(=O)c1cc(OC)c(OC)c(OC)c1 (centres undefined)	-	-	-	-
C=CCNC(=S)NNC(=O)c1cccn(Cc2ccc(Cl)c(Cl)c2)c1=O	.	-5.9	-	.
O=S(=O)(c1ccccc1)c1cnn(-c2ccccc2)c1-c1ccc(Cl)cc1	.	-3.9	-	.
COCc1cc(C)nc(SCC(=O)Nc2ccc3c(c2)OCO3)c1C#N	-	-	-	-
CN(C)CCCNS(=O)(=O)c1ccc(N2CCC(c3ccc(Cl)cc3)=N2)cc1	.	-	2.3	.
CCC1(C(=O)c2ccccc2)C2c3cc(Br)ccc3OC(=O)C21C(=O)N1CCOCC1 (centres undefined)	.	-4.3	-	.
CC(=O)Nc1ccccc1Nc1cc(C#N)c(C#N)cc1[N+](=O)[O-]	.	-	-	.
O=C(NCCn1cc(SCc2ccc(F)cc2)c2ccccc21)c1ccccc1F	.	-4.7	.	.
Cc1ccccc1C(=O)NNc1ccc([N+](=O)[O-])cc1	.	-	-	.
COc1ccc(-c2noc(-c3ccc(Br)o3)n2)cc1OC	-	-	-	-
CCc1ccccc1NC(=O)C1C(c2ccccc2)C1(Cl)Cl (centres undefined)	.	-7.6	-	.
CCOCC(=O)Nc1nc(-c2ccccc2)c(CC)s1	.	-	-	.
CS(=O)(=O)N1CCN(c2ccccc2NC(=O)Cc2ccc(Cl)cc2)CC1	-	-	-	-
Cc1cc(NC(=O)c2cnn3cccnc23)no1	0.81	-	-	-
CC(CN(C)Cc1ccccc1)OC(=O)c1cccs1 (centres undefined)	-	-	.	-
Cc1ccccc1Nc1nc(Nc2ccccc2C)nc(SC2=NCCS2)n1	.	-4.6	-	.
CCOc1ccc(CC(=O)NCc2ccc3c(c2)cc(C)n3C)cc1	.	-8.1	.	.
O=C(CS(=O)(=O)c1cn(Cc2cccc(F)c2)c2ccccc12)N1CCOCC1	-	-	-	-
CC(C)C(=O)N1CCN(c2ccccc2NC(=O)Cc2ccc(Cl)cc2)CC1	-	-4.98	-	-
O=C(CC(c1ccccc1)c1cc(Br)ccc1O)NCc1ccco1 (centres undefined)	-	-9.9	-	-
SMILES	M1 antag	Cav32 inh	PLAP act	M1 ag
O=C(C1CCCN(Cc2ccccc2)C1)N1CCCCC1 (centres undefined)	.	-	-	.
OCC(O)C(O)C(O)C(O)C1NCCS1 (centres undefined)	.	-	-	.
O=C(NCCCN1CCCC1)c1ccc(CS(=O)(=O)c2ccc(Br)cc2)o1	-	.	-	-
O=C(/C=N/O)NCc1ccncc1	-	-7.99	-	-
O=C1c2ccsc2SCCN1Cc1ccc(Cl)cc1Cl	.	-4.6	-	.
O=C(Cc1ccccc1)Nc1ccccc1N1CCN(c2ccccc2)CC1	-	-	-	-
COc1nc(NCc2ccco2)nc(NC2CCCCC2)n1	.	-4	.	.
Cc1cccc(NC(=O)C2CCCC2)c1	.	-	.	.
CCN1CCc2c(C#N)c(NCc3ccccc3)nc(N(CC)CC)c2C1	-	-4.2	-	-
Cc1ccc(Cl)cc1N1CCN(Cc2nnnn2Cc2ccco2)CC1	-	-6.66	-	-
CCn1cc(C(=O)Nc2ccc(-n3cnnn3)c(OC)c2)c(=O)c2ccc(C)nc21	-	-	-	-
Cc1noc(C)c1COC(=O)CCC(=O)c1ccc(F)cc1	-	-	-	-
O=C(OCC#CCSc1nnc(-c2ccncc2)o1)c1cccs1	-	-4.3	-	-
Cc1ccc(SCCNC(=S)Nc2ccccc2)cc1	.	-6.1	-	.
Cc1onc(-c2ccccc2)c1C(=O)NC(C)C1CCCO1 (centres undefined)	-	-	-	-
Cc1cc(C)c(S(C)(=O)=O)c(Oc2cccc(Cl)c2)n1	.	.	-	.
COc1ccc(C2C3=C(CC(C)(C)CC3=O)Nc3c2c(=O)[nH]c2nc(C)nn32)cc1 (centres undefined)	-	-	-	-
Cc1nn(C)cc1NC(=O)CCSc1nc(-c2ccco2)cc(C(F)(F)F)n1	-	-	-	-
CC(C)C(c1nnnn1Cc1ccccc1)N1CCN(Cc2ccco2)CC1 (centres undefined)	-	-	-	-
COc1ccccc1NC(=O)C(=O)NNC(=O)c1ccco1	.	-	2.2	.
Cc1ccsc1C(=O)NNC(=S)NCC(C)C	.	-	2.2	.
CCC(=O)N1CCN(c2ccc(Cl)cc2NC(=O)c2ccc(Br)o2)CC1	-	-	.	-
CC(C)C[C@H](NC(=O)OC(C)(C)C)C(=O)N/N=C/C1=Cc2ccccc2OC1C (some centres undefined)	.	-4.45	-	.
CC12CC(NC(=O)N1Cc1ccccc1)c1ccccc1O2 (centres undefined)	-	-5.4	-	-
CCOC(=O)c1sc(NC(=O)c2cc(-c3ccccc3)nc3ccccc23)c(C#N)c1C	.	-4.1	-	.
SMILES	M1 antag	Cav32 inh	PLAP act	M1 ag
COc1ccc(OC)c(/C=N/NC(=O)CC2C(=O)NN=C2C)c1 (centres undefined)	.	-	-	.
COc1ccc(-c2c(-c3ccsc3)oc3ccc(N4CCOCC4)cc23)cc1	.	-	.	.
C/C(=N/NC(=O)c1ccc(C)s1)c1cccc(NC(=O)COc2ccc(Cl)cc2Cl)c1	.	-	-	.
Cc1cccc(NC(=O)CSc2nnc(-c3ccc(S(=O)(=O)N4CCCC4)cc3)o2)c1	-	-	2.1	-
COc1ccc2[nH]c(=O)c(-c3nnn(-c4ccc(Cl)nc4)n3)cc2c1	.	-	.	.
CCOc1nc(Nc2cc(Cl)ccc2OC)nc(OCC)n1	.	-	.	.
Cc1nn(CCc2n[nH]c(=S)n2-c2cccc(Cl)c2)c(C)c1[N+](=O)[O-]	.	-	2.2	.
O=C(Nc1cccc2cccnc12)c1ccc2c(c1)OCCO2	.	-4.5	-	.
CCOc1ccc(/C=N/n2c(SC)nnc2-c2ccccc2)cc1OCC	.	-	-	.
N#Cc1c(N)c(C#N)c(-c2ccc(O)cc2)c2c1CCCC2	-	-5.6	-	-
CCc1ccccc1NC(=O)c1ccc(CN2CCC(Cc3ccccc3)CC2)cc1	.	-7.8	-	.
